The source of these data is PMC4336329 (PLoS ONE, 2015).

The whole screen tested about 310,000 compounds, of which about 14,000 (4.5%) showed an effect of 50% or more. Effects have a minus sign here. Many of the other results were omitted from the sample, so strong results are more common in it than they were.
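Note: peak tail current of the secondary pulse compared with the same well before compound.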

The target of this assay is human ether-à-go-go-related gene (hERG) potassium channel (human, UniProt Q12809). In words: primary screen, population patch clamp on CHO cells stably expressing hERG; higher = less effect of the substance.
Chain of human ether-à-go-go-related gene (hERG) potassium channel (Q12809 whole entry, looked up): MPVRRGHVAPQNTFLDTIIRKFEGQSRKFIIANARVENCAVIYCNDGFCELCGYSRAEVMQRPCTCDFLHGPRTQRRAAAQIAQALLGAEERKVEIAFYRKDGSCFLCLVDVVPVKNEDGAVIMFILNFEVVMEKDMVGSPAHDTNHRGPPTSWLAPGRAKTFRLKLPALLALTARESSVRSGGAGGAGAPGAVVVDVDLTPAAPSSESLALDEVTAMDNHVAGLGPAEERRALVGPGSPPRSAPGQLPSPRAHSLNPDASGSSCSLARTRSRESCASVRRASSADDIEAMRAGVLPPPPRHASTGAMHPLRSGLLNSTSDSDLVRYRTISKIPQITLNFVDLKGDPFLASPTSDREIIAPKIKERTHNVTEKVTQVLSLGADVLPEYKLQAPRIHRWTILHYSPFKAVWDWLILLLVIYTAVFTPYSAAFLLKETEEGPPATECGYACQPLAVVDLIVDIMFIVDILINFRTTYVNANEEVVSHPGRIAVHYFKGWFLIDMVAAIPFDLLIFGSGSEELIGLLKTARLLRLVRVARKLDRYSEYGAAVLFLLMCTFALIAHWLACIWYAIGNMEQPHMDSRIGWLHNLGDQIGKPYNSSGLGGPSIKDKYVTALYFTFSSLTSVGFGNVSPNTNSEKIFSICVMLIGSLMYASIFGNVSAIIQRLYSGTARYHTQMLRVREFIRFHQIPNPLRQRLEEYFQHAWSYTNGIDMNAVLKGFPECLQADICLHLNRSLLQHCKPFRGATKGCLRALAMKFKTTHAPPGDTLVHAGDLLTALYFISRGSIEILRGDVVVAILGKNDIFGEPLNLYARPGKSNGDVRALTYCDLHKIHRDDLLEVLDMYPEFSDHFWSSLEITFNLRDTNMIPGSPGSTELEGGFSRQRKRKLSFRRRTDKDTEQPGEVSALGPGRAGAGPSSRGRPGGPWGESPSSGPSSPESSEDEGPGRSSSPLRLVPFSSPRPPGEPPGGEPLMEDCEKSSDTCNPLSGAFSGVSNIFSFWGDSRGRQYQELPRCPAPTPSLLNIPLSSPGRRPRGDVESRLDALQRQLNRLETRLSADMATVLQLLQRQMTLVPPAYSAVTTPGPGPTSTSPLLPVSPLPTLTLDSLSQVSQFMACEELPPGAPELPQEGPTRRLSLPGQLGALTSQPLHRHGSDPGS
In the case of `COc1cccc(-c2cc(C(=O)NN3CCOCC3)c3ccccc3n2)c1`, the “hERG current change (%, negative = inhibition) at 10uM” value was -24.3%.
As for `CCCCC(=O)Nc1ccc(C(=O)Nc2ccc(OC)cc2[N+](=O)[O-])cc1`, the figure is -8.04%.
Under `O=C(O)/C=C/C(=O)NNC(=O)c1ccccc1Br` stands 2.8%; under `Cc1cc(Br)ccc1SCC(=O)OCC(=O)N1CCN(C(=O)c2ccco2)CC1`, -66.8%.
As for `c1nc(N2CCCCC2)c2[nH]cnc2n1`, the figure is 9.4%.
As to `Cc1ccc(-c2ccc(=O)n(CC(=O)NCCN3CCCCC3C)n2)cc1` (centres unmarked), the “hERG current change (%, negative = inhibition) at 10uM” value is on record as 0.96%.
As for `Cc1ccc(S(=O)(=O)c2ncccc2N)cc1`, the “hERG current change (%, negative = inhibition) at 10uM” value is reported as 12.4%.
Under `Cc1ccc(-n2c(C)nc3ccsc3c2=O)cc1` stands 1.42%.
Consider `CC(NC(=O)C1CCCN(C(=O)c2ccc(Cl)cc2)C1)c1cccc(C(F)(F)F)c1` (centres unmarked), for which the “hERG current change (%, negative = inhibition) at 10uM” value was -51.2%.
Under `COc1cc2c(cc1OC)CN(c1nc(CN3CCCC3)nc3sc(C)c(C)c13)CC2` stands -75.6%; under `COC(=O)c1c(NC(=O)COC(=O)C2CCC2)sc(C)c1C`, -13.4%; under `CNC(=S)Nc1cccc(S(=O)(=O)NC2=NCCC2)c1`, -7.6%.
Under `Cc1cc(CNC(=O)c2ccc(C)c([N+](=O)[O-])c2)c2ccccc2n1` stands 8.05%; under `CCc1nnc(NC(=O)CSc2nnc(-c3cccnc3)n2CCc2ccccc2)s1`, -2.07%.
As to `CCCn1ncc(CN2CCC(CO)(Cc3ccc(OC)cc3)CC2)c1C`, the “hERG current change (%, negative = inhibition) at 10uM” value is -41.9%.
Regarding `CC(=O)c1ccc(S(=O)(=O)N2CCN(C(=O)c3ccc(-n4cncn4)c([N+](=O)[O-])c3)CC2)cc1`, the “hERG current change (%, negative = inhibition) at 10uM” value is reported as -19.7%.
As for `CCN(CC)CC#CCC(OC)(c1ccccc1)c1ccccc1.Cl`, the figure is -32.5%; as for `Cc1ccc(-c2c[n+](CC(=O)Nc3nc(-c4ccc(F)cc4)cs3)c3n2CCC3)cc1.[Cl-]`, -74.2%.
In the case of `Cc1cc(C)c2nc(N(CCCN(C)C)C(=O)C3=COCCO3)sc2c1.Cl`, the “hERG current change (%, negative = inhibition) at 10uM” value is recorded as -65.9%.
As to `CN(CCOc1ccccc1)C(=O)c1ccc(OC2CCN(C(=O)C3CC3)CC2)cc1`, the “hERG current change (%, negative = inhibition) at 10uM” value is on record as -25.7%.
As for `CCCCCn1c(CN2CCN(C(=O)OCC)CC2)nc2c1c(=O)[nH]c(=O)n2C`, the figure is -69.8%; as for `O=c1[nH]c(=S)n(CCC2=CCCCC2)c(O)c1C=NC1CCN(Cc2ccccc2)CC1`, -55%; as for `CN1C(C(=O)NCc2ccco2)=CC(c2ccc(F)cc2)=NS1(=O)=O`, -34.2%.
With `COc1cc(/C=C/C(=O)OCC(=O)NC2CCS(=O)(=O)C2)ccc1OC(F)F` (centres unmarked), the “hERG current change (%, negative = inhibition) at 10uM” value was -14%.
Take `Cc1cccc(-c2ncc(CN3CCC(CO)(CCCc4ccccc4)CC3)cn2)c1`: the “hERG current change (%, negative = inhibition) at 10uM” value is recorded as -54.1%.
In the case of `O=C(Nc1cccc(-c2csc(Nc3cccc(C(F)(F)F)c3)n2)c1)c1cc([N+](=O)[O-])cc(C(F)(F)F)c1`, the “hERG current change (%, negative = inhibition) at 10uM” value is 5.05%.
As for `CCC(C(=O)Nc1cc(C)cc(C)n1)c1ccccc1` (centres unmarked), the figure is -23.6%; as for `COc1ccc2c(c1)c(C(=O)N/N=C/c1ccc(Br)cc1)c(C)n2C`, -64.1%; as for `O=C1C(=O)N(CCCN2CCOCC2)C(c2ccc(F)cc2)/C1=C(/O)c1ccccc1` (centres unmarked), 23%.
As for `COc1cc(C(=O)NC(C)c2cnn(-c3ccccc3C)c2C)cc(OC)c1OC` (centres unmarked), the figure is -51%.
Take `CC(=O)Nc1ccc(OCC(O)CN2CCN(c3cc(Cl)ccc3C)CC2)cc1` (centres unmarked): the “hERG current change (%, negative = inhibition) at 10uM” value is on record as -30.8%.
Under `CCn1c(CCNC(=O)c2ccccc2Cl)n[nH]c1=S` stands 12%.
With `Cc1ccc(CCNC(=O)C2CCN(c3nn4c(=O)cc(C)nc4s3)CC2)cc1`, the “hERG current change (%, negative = inhibition) at 10uM” value amounted to -33.4%.
As for `O=C(CN1CCN(Cc2ccccc2)CC1)Nc1nc2ccccc2s1`, the “hERG current change (%, negative = inhibition) at 10uM” value is reported as -68.2%.
`O=C(CCCCl)Nc1c2c(nn1-c1ccccc1)CSC2`: the “hERG current change (%, negative = inhibition) at 10uM” value is listed as -0.0485%.
On to `C/C(=N\NC(=O)C(O)c1ccccc1)c1ccc(Br)s1` (centres unmarked), for which the “hERG current change (%, negative = inhibition) at 10uM” value is recorded as 1.82%.
As for `COc1ccc(C(=O)N2CCCN(C)CC2)c(OC)c1`, the figure is -5.24%; as for `CCOC(=O)c1ccc(N2C(=O)CC(Nc3ccc(CCO)cc3)C2=O)cc1` (centres unmarked), -25.5%; as for `CCN(CCNC(=O)CC1Oc2ccccc2NC1=O)c1ccccc1` (centres unmarked), 9.82%.
As for `Cc1ccc(-c2nc(C#N)c(NCc3ccco3)o2)cc1`, the figure is -0.709%; as for `Cc1nnsc1C(=O)Nc1ccccc1`, 18.2%.
With `Cc1cccc(OCC(=O)NCC(=O)n2nc(C)cc2C)c1`, the “hERG current change (%, negative = inhibition) at 10uM” value is 10.5%.
As for `CCOC(=O)c1c(-c2ccc(OC)cc2)oc2cc(Br)c(O)cc12`, the figure is 10.4%; as for `CC(=O)Nc1ccc(N(C(=O)CNC(=O)c2ccco2)C(C(=O)NC2CCCC2)c2ccco2)cc1` (centres unmarked), 3.72%; as for `COc1ccc(-c2cn(CC3CCCCC3)nn2)cc1`, 15.3%.
Under `Oc1ccc(-c2nnc(Nc3cccc(O)c3)c3ccccc23)cc1` stands -7.99%; under `Cc1ccc2c(ccc(=S)n2C)c1`, 22.1%; under `Cc1ccc(SCCOCCN2CCOCC2)cc1.Cl`, -1.55%.
Under `Cc1cccc(Cl)c1NC(=O)N1CCN(c2ccnc3cc(Cl)ccc23)CC1` stands -16.8%.
As to `CC1CCN(S(=O)(=O)c2ccc3c(c2)N(CC(=O)NCCCOC(C)C)C(=O)CO3)CC1`, the “hERG current change (%, negative = inhibition) at 10uM” value is reported as 12.8%.
Under `Cc1nc2c(-c3ccc(F)cc3)c(C)nn2c(C)c1CCC(=O)N1CCOCC1` stands -53.3%; under `CCN1CCN(C/C(C)=C/c2ccccc2)CC1`, 4.72%; under `CC(C)C(NC(=O)CSCc1ccc([N+](=O)[O-])cc1)C(C)C`, -40.2%.
As for `COc1ccccc1C(CNC(=O)c1cccc(S(=O)(=O)Nc2ccc(C)cc2)c1)N1CCCC1` (centres unmarked), the figure is -29.8%.
As for `O=C(NCCN1CCCCC1)Nc1ccccc1`, the figure is -23.2%; as for `COc1ccc(CN(C(=O)c2cccs2)c2nccs2)cc1OC`, -10.9%; as for `Cc1cc(C)cc(C(=O)OCC(=O)N2CCCC2)c1`, 9.79%.
For `COc1ccc(Br)cc1/C=N/NC(=O)CN1CCCCC1`, the “hERG current change (%, negative = inhibition) at 10uM” value came to -4.99%.
For `CCN(CC)c1ccc(/C=N/Nc2nc(C)cc(C)n2)c(O)c1`, the “hERG current change (%, negative = inhibition) at 10uM” value is reported as -7.99%.
On to `Cc1ccc(C)c(S(=O)(=O)N2CCN(C(=O)Nc3ccccc3)CC2)c1`, for which the “hERG current change (%, negative = inhibition) at 10uM” value is listed as -26.1%.
As for `Cc1cc(=O)n2nc(N3CCCC(C(=O)N4CCN(C)CC4)C3)sc2n1` (centres unmarked), the figure is -7.39%; as for `COc1ccc(N2CCN(Cc3nc4c(c(=O)n(C)c(=O)n4C)n3CCc3ccccc3)CC2)cc1`, 13.5%.
Turning to `CCNC(=O)CN(c1ccc(C)cc1)S(=O)(=O)c1ccccc1`, the “hERG current change (%, negative = inhibition) at 10uM” value was 7.75%.
Under `O=C(/C=C/c1ccc([N+](=O)[O-])s1)N1CCCC1` stands -52.9%; under `COc1ccc(CC2(CO)CCN(Cc3ccc(OC(F)(F)F)cc3)CC2)cc1`, -75.1%; under `CC1(c2nnc(Cc3ccccc3)o2)CC(c2cccc(F)c2)=NO1` (centres unmarked), -3.35%.
As for `Cc1cc2c(=O)n(CC(=O)N3CCN(c4ccc(F)cc4)CC3)cnc2s1`, the figure is -12.4%; as for `O=C(NC1CCCC1)C(c1ccncc1)N(Cc1ccccc1)C(=O)c1ccc(-c2ccccc2)[nH]1` (centres unmarked), -4.27%; as for `Cc1ccc(OCCCN2CCOCC2)cc1`, 13.3%.
As for `Clc1ccc(CSc2nnc(-c3ccccn3)n2Cc2ccco2)c(Cl)c1`, the figure is -5.15%; as for `CN(C)CCCNC(=S)N(Cc1cccs1)Cc1cc2cc3c(cc2[nH]c1=O)OCCO3`, 6.79%.
For the compound `Cc1ccc(N2C(=O)[C@@H]3Cc4ccccc4CN3C2=O)cc1`, the “hERG current change (%, negative = inhibition) at 10uM” value was -3.34%.
As for `Nc1c(C(=O)NCC2CCCO2)c2nc3ccccc3nc2n1-c1ccccc1` (centres unmarked), the figure is 2.35%; as for `COc1cc(/C=C(\C#N)C(=O)NCC2CCCO2)ccc1OCCC(C)C` (centres unmarked), 4.67%; as for `COc1ccc(/C=N/NC(=O)c2ccccc2)cc1CN1CCN(c2ccc(F)cc2)CC1`, -74.5%.
Under `CC(C)N(C(=O)CN1CCC(c2nc3ccccc3[nH]2)CC1)C(C)C` stands -4.13%; under `COc1ccc(C2c3ccc4ccccc4c3Oc3ncn(CCN4CCOCC4)c(=N)c32)cc1OC` (centres unmarked), -53.4%.
Turning to `Cc1cc(Br)ccc1NC(=S)N1CCOCC1`, the “hERG current change (%, negative = inhibition) at 10uM” value came out at 12.5%.
Under `CC(C)C12CCC(C(=O)O)C(C1)C(=O)O2` (centres unmarked) stands 13.9%.
As for `CCOc1ccc2c(C)c(C(=O)O)oc2c1OCC`, the figure is 16.5%.
Take `O=C(Nn1c(C2CC2)nc2ccccc2c1=O)c1ccco1`: the “hERG current change (%, negative = inhibition) at 10uM” value is on record as -8.14%.
In the case of `CC(=O)O.Cc1nc2nc(CSc3nnc(C)s3)cc(=O)n2[nH]1`, the “hERG current change (%, negative = inhibition) at 10uM” value is 13.9%.
As to `Cc1ccc(C(C(=O)NCc2ccc(F)cc2)N(C(=O)c2csnn2)C2CC2)o1` (centres unmarked), the “hERG current change (%, negative = inhibition) at 10uM” value is -56.7%.
Under `O=C(Cn1cc(C(F)(F)F)ccc1=O)NCc1ccc(F)cc1` stands 15.6%; under `COc1ccccc1CC(=O)N(Cc1ccccc1)c1ccc(C)cc1`, -16%; under `COCCn1c(C)cc(C(=O)CSc2nnnn2C2CCCC2)c1C`, -69%.
